Screening results from PubChem BioAssay.
Gal4-VP16 FLuc = Gal4-VP16 reporter inhibition counter-screen; Drosophila S2 Gal4-VP16 UAS-luciferase, luminescence, 20 h; Potency, µM (top dose mostly 53.6 µM), for inactives: at the top dose activity, negative = inhibition, most hits filed as inhibitors; 3.5% of 310,000 active; AID 2546;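 also: Gal4-VP16 expression switched on by copper sulfate through the metallothionein promoter; % is scaled to controls: 0 for no effect and ±100 for the full control effect; nearly all actives have a fitted effect of over 50% in size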
Mito fusion yeast = inhibitors of mitochondrial division or activators of mitochondrial fusion; 0.23% of 320,000 active; AID 485298; Potency, µM (titrated, usually from 46.1 µM), inactives show at the top dose growth rescue (activation), actives largely listed as activators; S. cerevisiae fusion-defective mutant growth rescue, CellTiterGlo 48 h; also: % of control where 0% means no effect; nearly all actives have a fitted effect of over 45% in size
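Read-out: ATP-based luminescence (CellTiterGlo, 10 min ambient) reporting growth of fusion-defective ts yeast after 48 hours at 37C on glycerol/ethanol YPEG medium in the presence of compound.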
a7 integrin act = activates integrin-mediated alleviation for muscular dystrophy; alpha7betagal myoblasts, beta-gal FDG fluorescence, 48 h; Potency, µM (doses to about 38.3 µM), without a hit: at the top dose activation, usual class: activators; 0.064% of 350,000 active; AID 624291;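 also: 100% = response of the positive control SU9516; nearly all actives have a fitted effect of over 60% in size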
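alpha7betagal+/- myoblasts (passage 13, 250/well) treated 48 h at 37C with compounds at 1:260 dilution of DMSO stock. Lysed, then beta-galactosidase activity read as FDG fluorescence (ex 480/em 540) after 30 min, with pre-read for autofluorescence.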
RORg inh = blocks mouse ROR gamma transcriptional activity; 5.4% of 310,000 active; Drosophila S2 Gal4-RORgamma UAS-luciferase reporter, 20 h; AID 2551; P51450; Potency, µM (top dose mostly 53.6 µM), for inactives: at the highest dose activity change, negative = inhibition, actives largely listed as inhibitors; also: % is scaled to controls: 0 for no effect and ±100 for the full control effect; nearly all actives have a fitted effect of over 60% in size
Target sequence (P51450 whole entry, looked up, the tested form may be a part): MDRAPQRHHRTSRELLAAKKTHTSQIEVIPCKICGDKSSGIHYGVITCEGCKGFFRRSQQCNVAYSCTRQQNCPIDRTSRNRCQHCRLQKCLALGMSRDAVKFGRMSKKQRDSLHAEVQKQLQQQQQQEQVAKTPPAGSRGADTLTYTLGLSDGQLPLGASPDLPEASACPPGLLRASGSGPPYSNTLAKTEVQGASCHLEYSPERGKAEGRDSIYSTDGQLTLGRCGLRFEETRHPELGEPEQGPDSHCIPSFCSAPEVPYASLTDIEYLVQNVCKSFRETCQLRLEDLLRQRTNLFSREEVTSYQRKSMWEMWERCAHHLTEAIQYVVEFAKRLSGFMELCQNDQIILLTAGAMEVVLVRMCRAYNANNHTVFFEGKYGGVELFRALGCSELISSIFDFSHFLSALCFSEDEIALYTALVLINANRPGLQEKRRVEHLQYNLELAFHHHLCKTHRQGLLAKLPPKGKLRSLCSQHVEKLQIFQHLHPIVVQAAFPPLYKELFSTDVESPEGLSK
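Compounds are pin-transferred onto Drosophila Schneider cells expressing a copper-inducible Gal4–ROR gamma transactivation domain fusion. After 1 hr, copper sulfate is added to 700 uM final; luciferase is read 20 hr later.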
uPA surface inh = cell surface uPA generation inhibition | cell surface uPA generation assay, qHTS | 0.31% of 330,000 active | AID 540303 | Potency, µM (highest dose often 38.3 µM), inactives show at the top dose activity change, negative = inhibition, hits mostly inhibitors; active = well fitted inhibition curve with a large enough effect; inconclusive = small, poorly fitted or top-dose-only effect; inactive = no such curve, though single readings can be large or run the other way; tested in mouse RAW 264.7 cells; also: % is scaled to controls: 0 for no effect and ±100 for the full control effect; nearly all actives have a fitted effect of over 55% in size
Chronic BCR inh = blocks chronic active B-cell receptor signaling. ABC-DLBCL IkBa-CBG/CBR reporter, luminescence ratio, 4 h. Potency, µM (titrated, usually from 46.1 µM), for inactives: at the top dose activity change, negative = inhibition, most hits filed as inhibitors. 0.05% of 340,000 active. AID 493014; active = well fitted inhibition curve with a large enough effect in the signal ratio, with a control signal flat, not every such curve was filed as active; inconclusive = small, poorly fitted or top-dose-only effect, or effect the other way, or a change in a side signal; the % refers to the signal ratio;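 also: plate controls were basal doxycycline-induced cells for no effect and cells given 10 µM MG132 for full effect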
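Doxycycline induced both beetle luciferases in TMD8 lymphoma cells; IKK-driven degradation limits the IkappaBalpha-fused green signal, while red luminescence normalises for cell number and nonspecific effects. Compounds tested up to 46 uM, 4 hrs.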
Starred values were filed as active, the others as inactive; ? = inconclusive; nt = not tested or not shown. Shown are actives, neighbours in structure and some others; about 5.5% of the full set was active somewhere. Unless noted, calls follow the shape of the dose curve; as a rule, active = well fitted curve in the direction sought with a large enough effect; inconclusive = small, poorly fitted or top-dose-only effect, or another doubt; inactive = no such curve, though single readings can be large; an effect the other way counts as inactive or inconclusive. Potency is read from the fitted curve at half-maximal effect.

SMILES	Gal4-VP16 FLuc	Mito fusion yeast	a7 integrin act	RORg inh	uPA surface inh	Chronic BCR inh
CC(C)(C)NC(=S)NCc1ccc2c(c1)OCO2	?	-2.2%	-15.0%	11.2µM*	0.3%	-0.6%
O=C(Cc1ccc(Cl)cc1)NCC(=O)N1CCCCCC1	nt	3.7%	0.0%	nt	-0.8%	5.6%
CC1CCCN(c2ccc(C(=O)NCc3ccc4c(c3)OCO4)cc2[N+](=O)[O-])C1 (stereo not given)	-2.2%	6.3%	15.3%	32.5%	3.0%	5.7%
C=C(Nc1ccc(OCC)cc1)Nc1ccc(OCC)cc1	4.0%	nt	nt	-20.2%	nt	nt
O=C(c1ccc([N+](=O)[O-])o1)N1CCOCC1	-3.8%	-13.9%	-23.7%	15.8µM*	-1.6%	-0.5%
CCn1c(C2CCN(Cc3ccccc3)CC2)n[nH]c1=S	-3.1%	15.1%	11.6%	-29.5%	-1.9%	2.1%
S=C(NCC1CCCO1)NC12CC3CC(CC(C3)C1)C2 (stereo not given)	5.01µM*	3.6%	-39.8%	0.631µM*	3.0%	-17.6%
C=CC(=O)Nc1cccc(Oc2cc(Cl)nc3[nH]ccc23)c1	nt	nt	-25.4%	nt	?	?
CCOC(=O)c1sc(NC(=O)Nc2ccccc2Cl)cc1C	?	-3.3%	-40.3%	?	?	?
O=C1c2cccc3cccc(c23)C(=O)N1CCN1CCN(C(=S)Nc2ccc(F)cc2)CC1	-2.0%	-5.3%	nt	-33.3%	nt	0.7%
COc1ccc(CCNC(=O)c2ccc3c(c2)N(Cc2c(F)cccc2Cl)C(=O)CS3)cc1OC	nt	-0.2%	nt	nt	nt	-0.5%
COc1cccc(C(=O)Nc2nc(-c3ccccc3)c(-c3ccccc3)o2)c1	3.16µM*	24.4%	0.0%	2.51µM*	-15.2%	?
CCC1(c2ccc(Cl)cc2)NC(=S)N(c2ccc(C)cc2)N1 (stereo not given)	1.1%	?	23.6%	1.78µM*	-1.1%	?
CCc1noc(C)c1C(=O)NNC(=O)c1ccccc1Cl	nt	-0.2%	-12.6%	nt	-5.6%	?
Cc1cc(C)n2nc(C(=O)Nc3ccc(S(=O)(=O)N(C)C)cc3)nc2n1	1.2%	3.7%	?	5.8%	-2.9%	29.0%
COc1ccc(CNc2ncnc3ccc(-c4ccccc4CN(C)C)cc23)c(OC)c1	-10.6%	nt	nt	-10.4%	nt	nt
CC1(C)CC(NC(=S)Nc2ccc([N+](=O)[O-])cc2)CC(C)(C)N1	8.3%	-0.5%	-28.6%	0.4%	2.5%	?
Cc1occc1C(=O)Nc1nnc(C(F)(F)F)s1	-0.5%	16.3%	23.4%	33.5%	-15.0%	14.1%
C/C(O)=C(\N=Nc1cc(C)ccc1O)C(N)=O	-8.9%	4.4%	-23.7%	?	3.4%	?
CC(Nc1oc(-c2ccccc2)nc1-c1ccc(C(F)(F)F)cc1)c1ccccc1 (stereo not given)	4.5%	nt	nt	17.8%	nt	nt
COc1ccc(-c2csc(NC(=O)c3ccc(S(=O)(=O)N4CCc5ccccc5C4)cc3)n2)cc1	-11.4%	-2.3%	5.8%	-10.0%	-4.2%	-0.4%
O=P(O)(O)O	-2.6%	nt	nt	-14.8%	nt	nt
CC1Cc2ccccc2N1S(=O)(=O)c1cccc(C(=O)N2Cc3ccccc3CC2C(N)=O)c1 (stereo not given)	nt	-2.6%	-15.8%	nt	?	-4.6%
C=CCn1c(NC(=O)c2ccc(C)cc2)nc2ccccc21	0.794µM*	1.7%	-25.6%	0.398µM*	2.3%	0.2%
CC1CN(S(=O)(=O)c2cccc(-c3cn4ccccc4n3)c2)CC(C)O1 (stereo not given)	0.355µM*	2.82µM*	0.9%	?	-1.3%	-4.7%
SMILES	Gal4-VP16 FLuc	Mito fusion yeast	a7 integrin act	RORg inh	uPA surface inh	Chronic BCR inh
CCSc1ccccc1C(=O)N1CCC2(CC1)CC(=O)c1ccccc1O2	nt	16.0%	4.3%	nt	-4.8%	?
CCS(=O)(=O)c1ncc(Cl)c(C(=O)Nc2ccc(S(=O)(=O)N3CCC(C)CC3)cc2)n1	4.47µM*	-32.2%	0.0%	3.16µM*	-4.7%	?
COc1ccccc1OCc1ccc(C(=O)Nc2ccc(C)c(C)c2)o1	nt	-8.1%	nt	nt	nt	8.6%
N#C/C(=C(/O)CCl)c1nc2ccccc2[nH]1	10µM*	-9.0%	-36.2%	5.01µM*	-7.3%	?
COC(=O)c1cccc(NC(=S)NCc2ccc(F)cc2)c1	?	-15.8%	9.5%	10µM*	-0.5%	6.0%
CNC[C@H](CC1CCCCC1)NC[C@H](Cc1ccccc1)NCCC12CC3CC(CC(C3)C1)C2	?	-23.2%	-43.8%	20µM*	-5.4%	-22.5%
C=CCn1c(COc2ccc(CC)cc2)nnc1SC/C(O)=C(\C#N)c1nc2ccccc2[nH]1	?	-2.6%	2.5%	11.2µM*	11.0%	8.1%
CC1=NN(C(N)=S)C(=O)C1N=Nc1c(C)cc(C)cc1C (stereo not given)	1.78µM*	11.1%	-6.3%	0.501µM*	12.4%	-13.5%
Cc1ccc(S(=O)(=O)N(C)Cc2ccc(C(=O)NN=C(CC(C)C)CC(C)C)cc2)cc1	?	-2.4%	-27.8%	10µM*	0.7%	5.8%
O=C(CCl)Nc1cc(SCC(O)CO)cc([N+](=O)[O-])c1 (stereo not given)	5.01µM*	-4.4%	-37.1%	?	-15.7%	?
CCOC(=O)C1=C(C)N(C)C(C)=C(C(=O)OCC)C1c1ccc(Cl)cc1	22.4µM*	27.6%	?	-25.5%	0.9%	?
COc1cccc(OC)c1OC(=O)c1ccccc1	nt	nt	10.4%	nt	4.1%	nt
CCCS(=O)(=O)c1nnnn1-c1cccc(OC)c1	4.47µM*	-26.2%	-55.3%	1.78µM*	?	?
COc1ccc(Nc2nc(-c3cccs3)cs2)c(OC)c1	15.9%	2.8%	-3.0%	37.9%	2.4%	-2.9%
COc1cccc2c1CCCC2CCCN1CCN(C2CCCCC2)CC1 (stereo not given)	-0.6%	nt	nt	-2.2%	nt	nt
Nc1ccccc1[N+](=O)[O-]	-1.1%	nt	nt	-11.4%	nt	nt
CCCCn1c(-c2csc(CCC)c2)n[nH]c1=S	0.7%	?	0.1%	35.9%	-1.8%	?
CC(/C=N/n1c(C2CCCCC2)n[nH]c1=S)=C\c1ccccc1	10µM*	-10.1%	5.0%	3.55µM*	0.7%	?
CN(C)C(=O)c1ccc(NC(=O)COC(=O)C2(c3ccccc3)CCCC2)cc1	nt	nt	16.0%	nt	?	?
CCc1n[nH]c(=S)n1/N=C/c1c(O)ccc2ccccc12	20µM*	-15.9%	0.0%	?	9.4%	-11.6%
CCC(NC(=S)NC1CCCCC1)c1ccc(C)cc1 (stereo not given)	5.01µM*	-16.5%	nt	2.82µM*	nt	3.2%
CCCCOc1ccc(CSCCN)cc1Cl	2µM*	-23.4%	-78.0%	1.26µM*	-23.9%	?
Cc1ccc(S(=O)(=O)NNC(=S)NCCc2ccccc2)cc1	?	-4.8%	-14.9%	11.2µM*	-7.2%	-1.1%
